# Results filed as inconclusive are left out. A call without a number means that no potency is given here. Calls of active or inactive are those of the source. The call rests on the fitted dose curve; in most records, active means well fitted curve in the direction sought with a large enough effect in the repeat runs; inconclusive means weak or mixed curves; inactive means no such curve, though single readings can be large; an effect the other way counts as inactive or inconclusive.
# Test: qHTS RealTime-Glo MT Cell Viability Assay in HEK293 cells - 32 hour (AID 1224868); further: potency means the concentration at half of the fitted maximal effect
# Conditions: RealTime-Glo luminescence; series mostly up to 76.8 µM
# Outline: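 Quantitative high-throughput screen of the Tox21 10K library in HEK293: cells and RealTime-Glo reagents plated together, compound added at 5 h, luminescence monitored through 40 h at 37 C.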
# Further: nearly all actives have a fitted effect of over 50% in size.
row,Structure (SMILES),Potency
1,CC/C=C1/OC(=O)c2ccccc21,inactive
2,CCCCCC[C@@H](O)C/C=C\CCCCCCCC(=O)O,inactive
3,COc1ncnc(NS(=O)(=O)c2ccc(N)cc2)c1OC,inactive
4,Nc1nnc(-c2ccc([N+](=O)[O-])o2)o1,inactive
5,COc1cc(Nc2c(C#N)cnc3cc(OCCCN4CCN(C)CC4)c(OC)cc23)c(Cl)cc1Cl,8.49 µM (active)

# Test: A CellTox Green Cytotoxicity Assay to monitor cytotoxicity in HEK293 cells - 0 hour (AID 1224869)
# Conditions: CellTox Green fluorescence; series mostly up to 76.8 µM
# Outline: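 Fluorescence intensity, read at 0, 8, 16, 24, 32 and 40 h of compound treatment, reflected dye binding to DNA of dead HEK293 cells; compounds (23 nL, DMSO) were added 5 h after plating cells with reagent.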
row,Structure (SMILES),Potency
1,CCC(C)COC(C)=O (stereo not drawn),inactive
2,CN(C)CCC=C1c2ccccc2C=Cc2ccccc21,inactive
3,C1COC1,inactive
4,O=Cc1c2ccccc2c(Cl)c2ccccc12,inactive
5,CC(C)(O)c1ccc(CNC(=O)c2cccnc2Oc2ccc3nonc3c2)cc1,inactive
6,COc1ccccc1Oc1c(NS(=O)(=O)c2ccc(C(C)(C)C)cc2)nc(-c2ncccn2)nc1OCCO,inactive
7,C=COCC(C)C,inactive
8,C[C@]1(Cn2ccnn2)[C@H](C(=O)O)N2C(=O)C[C@H]2S1(=O)=O,inactive
9,Cc1cc(C)cc(N)c1,inactive
10,CC1CC(OC(=O)C(O)c2ccccc2)CC(C)(C)N1C (stereo not drawn),inactive
11,O=C(O)c1cccc(-c2noc(-c3ccccc3F)n2)c1,inactive
12,CC1=C(CC=O)C(C)(C)CCC1,inactive
13,COC(=O)C1=C(C)NC(C)=C(C(=O)O[C@@H]2CCCN(Cc3ccccc3)C2)[C@@H]1c1cccc([N+](=O)[O-])c1,inactive
14,CC(C)=CCC/C(C)=C/CC/C(C)=C/CCC(=O)OC/C=C(\C)CCC=C(C)C,inactive
15,CC[N+](CC)(CCNC(=O)C(=O)NCC[N+](CC)(CC)Cc1ccccc1Cl)Cc1ccccc1Cl,inactive
16,CN1C(=O)OC(C)(C)C1=O,inactive
17,CC(C)C(O)(c1ccc(OC(F)(F)F)cc1)c1cncnc1 (stereo not drawn),inactive

row,Structure (SMILES),Potency
1,Cc1cccc(N(C)C(=S)Oc2ccc3c(c2)CCC3)c1,inactive
2,NC1[C@H]2CN(c3nc4c(cc3F)c(=O)c(C(=O)O)cn4-c3ccc(F)cc3F)C[C@@H]12 (stereo partly drawn),inactive
3,CCCCCCCCCCCCCCN(CCO)CCO,inactive
4,O=C(O)CCc1nc(-c2ccccc2)c(-c2ccccc2)o1,inactive
5,CC=C(Cl)Cl,inactive
6,CN1C(=O)N(c2ccccc2Br)Cc2cnc(Nc3ccc4c(c3)OCC(CO)O4)nc21 (stereo not drawn),inactive
7,CCCCC(CC)COP(=O)(O)O (stereo not drawn),inactive
8,C1C[C@@H]2[C@H]3CC[C@H](C3)[C@@H]2C1,inactive
9,CCOc1ccc(Cc2nccc3cc(OCC)c(OCC)cc23)cc1OCC,inactive
10,CC/C=C1/OC(=O)c2ccccc21,inactive
11,CNC(=O)c1cnn(-c2nc(N)c3ncn([C@@H]4O[C@H](CO)[C@@H](O)[C@H]4O)c3n2)c1,inactive
12,COc1cc(C(=O)NCCCCCC(=O)O)cc(OC)c1OC,inactive
13,COc1ncnc(NS(=O)(=O)c2ccc(N)cc2)c1OC,inactive
14,CCOC(=O)c1ccc(OCCN2C[C@H](O)[C@@H](O)[C@H](O)[C@H]2CO)cc1,inactive
15,CC(CCC(=O)O)C(=O)O (stereo not drawn),inactive
16,COc1cc(Nc2c(C#N)cnc3cc(OCCCN4CCN(C)CC4)c(OC)cc23)c(Cl)cc1Cl,inactive
